HCMV inh: blocks human cytomegalovirus replication | HFF cells, HCMV-luciferase reporter, 72 h; hits give low values | activity change, negative = inhibition, % at 57.5 µM | actives 4.5% (n = 410,000); in the data active = activity change below about -60%; inconclusive = no clear call, values can overlap the other calls; inactive = above about -39%; also: % is scaled to controls: 0 for no effect and ±100 for the full control effect
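Human foreskin fibroblasts infected with luciferase-reporter HCMV at MOI 1 PFU/cell, compounds at two doses. Luciferase measured 72 h post infection; normalized to buffer-only basal and Salinomycin (10uM) controls.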
HCV inhibitor: HCV inhibition; actives 3.4% (n = 340,000); Potency, µM (highest dose often 41.8 µM), for the others: at the highest dose activity change, negative = inhibition, usual class: inhibitors; Huh7.5.1 HCVcc-Cre infection, luciferase reporter, 44 h; also: potency is read from the fitted curve at half-maximal effect; % is scaled to controls: 0 for no effect and ±100 for the full control effect
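Compounds are dispensed onto cells plated 4 h earlier at 1,000 per well, with HCVcc-Cre virus (about 0.5 moi) added next. Following 44 h of culture, luminescent signal is measured for 15 sec after 15 min with substrate at room temperature.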
Sm TGR block: inhibitors of Schistosoma mansoni thioredoxin glutathione reductase; actives 3% (n = 360,000); AID 485364; Q962Y6; purified TGR, DTNB reduction, TNB absorbance 405 nm; Potency, µM (doses to about 114 µM), inactives show top-dose activity change, negative = inhibition, hits mostly inhibitors; also: potency is read from the fitted curve at half-maximal effect; % is scaled to controls: 0 for no effect and ±100 for the full control effect; nearly all actives have a fitted effect of over 60% in size
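Kinetic colorimetric format: TGR-catalysed, NADPH-driven DTNB reduction monitored via TNB absorbance. Enzyme dispensed at 20 nM; compound exposure 15 min at room temperature before reaction start.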
SARS PLP yeast: SARS-CoV PLP inhibition in yeast; AID 485353; Potency, µM (series often up to 32.9 µM), for inactives: at the top dose activity, positive = growth rescue, actives largely listed as activators; actives 0.19% (n = 330,000); S. cerevisiae expressing SARS-CoV PLpro, growth rescue; calls by dose curve; also: potency is read from the fitted curve at half-maximal effect; 0% is about no effect; nearly all actives have a fitted effect of over 55% in size
Pf growth 96h: P. falciparum growth inhibition at 96 hours | P. falciparum luciferase reporter growth, 96 h | Potency, µM (series often up to 28.7 µM), inactives show top-dose activity change, negative = inhibition, hits mostly inhibitors | actives 6.9% (n = 320,000); also: potency is read from the fitted curve at half-maximal effect; % is scaled to controls: 0 for no effect and ±100 for the full control effect
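Infected RBCs, 2% Hct / 0.05% parasitemia final; luciferase-reporter P. falciparum; cpd 96 h, 37 C, 5% CO2; luciferase detection reagent; luminescence.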
Pf growth 48h: inhibits P. falciparum growth in the first generation, 48 h. actives 5.9% (n = 310,000). AID 504832. P. falciparum luciferase growth in erythrocytes, 48 h. Potency, µM (titrated, usually from 28.7 µM), for the others: top-dose activity change, negative = inhibition, usual class: inhibitors; also: potency is read from the fitted curve at half-maximal effect; % is scaled to controls: 0 for no effect and ±100 for the full control effect
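Erythrocytes infected with P. falciparum carrying an integrated firefly luciferase reporter (2% hematocrit, 0.1% parasitemia final) were exposed to compounds in RPMI 1640 with 0.5% Albumax at 37 C, 5% CO2. Growth inhibition was scored as reduced luminescence.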
Active calls of the source: *; ? = inconclusive; nt = no result given; [ ] = remark or other dose. An excerpt weighted towards active compounds, which were near 15% of everything screened. Unless noted, calls follow the shape of the dose curve; as a rule, active = well fitted curve in the direction sought with a large enough effect; inconclusive = small, poorly fitted or top-dose-only effect, or another doubt; inactive = no such curve, though single readings can be large; an effect the other way counts as inactive or inconclusive.

SMILES | HCMV inh | HCV inhibitor | Sm TGR block | SARS PLP yeast | Pf growth 96h | Pf growth 48h
COc1ccc(OCc2cc(C(=O)NC(C)c3nc(C)cs3)no2)c(Cl)c1 (stereo unspecified) | 48.7 | nt | nt | nt | nt | nt
Cc1occc1C(=O)NC(C)C12CC3CC(CC(C3)C1)C2 (stereo unspecified) | -21.6 | 3.0% | ? | -5.6% | 11.9% | ?
Oc1cccc2ccc(/C=C/c3ccccc3Br)nc12 | -87.0* | ? | -10.3% | -5.9% | ? | 0.0%
COc1ccccc1/C=C/C(=O)OCC(=O)Nc1c(C)nn(-c2ccccc2)c1C | 0.0 | 3.4% | -3.9% | -3.1% | ? | ?
O=C(CCCCCNC(=O)N1CCn2c1nc1ccccc12)NCc1ccccc1 | -36.3 | -26.2% | -9.5% | -3.0% | ? | ?
Cc1cc(C)n2nc(C(=O)Nc3ccc(S(=O)(=O)N4CCCC4)cc3)nc2n1 | -22.5 | ? | 1.3% | 1.3% | 2.33µM* | 128.1%
O=C(OCc1c(F)cccc1Cl)c1cc([N+](=O)[O-])ccc1N1CCOCC1 | -23.3 | 11.2µM* | -1.8% | 4.2% | 6.9% | ?
CC1CC(C)CN(CCC(=O)Nc2ccc(Br)cc2)C1 (stereo unspecified) | -15.4 | ? | -3.4% | -0.2% | 7.38µM* | -6.8%
CC(C)Oc1ccc(S(=O)(=O)N2CCOCC2)cc1NC(=O)CC1CCCC1 | 0.0 | -4.7% | 2.1% | 4.9% | 8.28µM* | 9.28µM*
Cc1cc(OCC(=O)Nc2ncn[nH]2)ccc1Cl | 3.1 | 0.1% | -4.6% | 1.6% | 1.85µM* | 88.2%
COc1ccccc1CNC(=O)COC(=O)c1ccc(Cl)c(N)c1 | -5.4 | 10.6% | -4.1% | -4.3% | -4.5% | -3.9%
CCOP(=O)(OCC)c1nc(-c2ccc(F)cc2)oc1NCc1ccccc1 | -37.8 | -25.8% | -2.5% | -1.4% | ? | ?
Cc1ccc(C)c(S(=O)(=O)Nc2nc(C)c(C(=O)Nc3ccccc3)s2)c1 | -9.3 | 7.7% | -13.5% | 17.3% | 0.657µM* | ?
Cc1csc2ncnc(N3CCN(C(=S)Nc4ccc(F)cc4F)CC3)c12 | -76.9* | ? | 1.9% | -1.0% | 47.5% | 18.2%
O=C(NCC(c1cccnc1)N1CCN(c2ccc(F)cc2)CC1)C1CCCCC1 (stereo unspecified) | 1.1 | 6.8% | 1.0% | -4.9% | 30.6% | ?
Cc1ccc(C)c(OCc2cc(C(=O)N3CCN(C(=O)c4ccco4)CC3)no2)c1 | -13.7 | -6.1% | -21.1% | -0.9% | 0.2% | -2.9%
Cc1ccc(Oc2c(C)nc(-c3ccccc3)[nH]c2=O)cc1 | -32.0 | -25.4% | 5.7% | 0.6% | 1.65µM* | 1.04µM*
N=C1c2ccccc2CN1NC(=O)CC12CC3CC(CC(C3)C1)C2 | 54.2 | -14.7% | -2.5% | -0.5% | 1.85µM* | ?
COc1cc(C(CCN2CCOCC2)c2c(OC)cc(OC)c3c2OC(=O)CC3c2ccc(N(C)C)cc2)cc(OC)c1OC (stereo unspecified) | 19.5 | -10.4% | -16.0% | 1.3% | ? | ?
COc1ccc(Nc2c3ccccc3nc3ccccc23)cc1 | -101.8* | ? | -3.6% | -8.7% | 42.7% | 4.15µM*
CCN(CC)C(=O)c1[nH]cnc1C(=O)NCc1ccccc1 | 8.2 | -11.5% | nt | 1.4% | nt | nt
O=C(NCc1ccccc1)c1onc(CS(=O)(=O)c2ccc(Cl)cc2)c1C(=O)NCc1ccccc1 | -22.1 | 6.7% | -28.5% | -0.9% | 44.8% | -24.6%
COc1ccc(C(=O)COC(=O)CNS(=O)(=O)c2ccc(C)cc2)cc1 | 7.6 | 15.2% | -1.7% | 1.3% | -9.3% | 0.8%
CCOC(=O)CSC1=Nc2ccccc2C2=NC(CCC(=O)NCc3ccccc3)C(=O)N12 (stereo unspecified) | -4.4 | nt | 5.5% | nt | nt | nt
Cc1ccc(NC(=O)CC2Nc3ccccc3NC2=O)cc1C (stereo unspecified) | -8.0 | nt | -8.7% | nt | nt | nt
SMILES | HCMV inh | HCV inhibitor | Sm TGR block | SARS PLP yeast | Pf growth 96h | Pf growth 48h
CCc1cccc(C)c1NC(=O)Cn1c(=O)cc(C)c2c(C)nn(-c3cccc(F)c3)c21 | -0.6 | nt | -1.4% | nt | nt | nt
COCCn1c(SCC(=O)N2CCCC2)nnc1C(C)C | -19.4 | 10.4% | 0.0% | 9.3% | 5.22µM* | 31.4%
COC(=O)[C@@]1(Cc2ccccc2)[C@H]2c3cc(C(=O)N4CCCC4)n(Cc4ccsc4Br)c3C[C@H]2CN1C(=O)c1ccccc1 | -28.3 | 4.3%[8.37 µM] | -19.4% | -15.6% | 3.29µM* | ?
COc1cc(OC)c(OC)cc1CN1CCN(Cc2ccc(SC)cc2)CC1 | -36.1 | ? | -8.9% | -5.3% | 24.0% | 0.0%
Cc1ccc(NC(=S)NC(NC(=O)c2ccccc2)C(Cl)(Cl)Cl)c(C)c1 (stereo unspecified) | -67.9* | ? | -0.3% | -4.8% | ? | 10.4µM*
O=C1CC(c2c(Cl)cccc2Cl)c2c(ccc3ccccc23)N1 (stereo unspecified) | -14.2 | nt | -1.7% | nt | nt | nt
Cc1nc(Nc2cc(F)ccc2C)c2nnn(Cc3ccccc3)c2n1 | -21.0 | -23.4% | 11.0% | -7.6% | 295.8% | -0.4%
Cc1ccc(-n2ncc(C(=O)Nc3cc(Cl)cc(Cl)c3)c2C2CCNCC2)cc1C | -98.7* | 12.6µM* | 6.0% | 3.7% | -13.8% | ?
O=C(CCS(=O)(=O)c1nc(-c2ccc3c(c2)OCO3)cc(C(F)(F)F)n1)Nc1ccc(Br)cc1 | -98.8* | nt | -8.9% | nt | nt | nt
C=CCc1cc(/C=N\NC(=O)CSc2nnc(CCCc3ccc(OC)c(C)c3)o2)cc(OC)c1O | -15.9 | -21.2% | 4.9% | 1.5% | 2.94µM* | 3.7µM*
COCCNC(=S)N1CCN(c2cccc(C(F)(F)F)c2)CC1 | -34.2 | -0.3% | 1.4% | -2.4% | ? | -3.8%
O=C(COc1ccccc1)Nc1ncc2c(n1)CCCC2=O | -61.7* | -6.7% | -19.0% | -2.6% | -3.2% | 3.3%
CN(C)CCCCCCCCCCC(=O)/C=N/O | -23.9 | -11.1% | nt | nt | nt | nt
CC(N)C(=O)c1ccco1 (stereo unspecified) | -68.4* | 1.2% | 5.9% | 7.5% | 5.7% | ?
Fc1ccc(Nc2c3c(nc4ccccc24)CCC3)cc1 | -63.9* | 14.1µM* | 17.0% | 0.8% | -3.5% | ?
Cc1ccc2oc(=O)c3cnn(CC(=O)Nc4cccc(C(F)(F)F)c4)c3c2c1 | -4.8 | nt | -10.7% | nt | nt | nt
CCc1cccc(CC)c1NC(=O)c1cccc(NC(=O)c2ccccc2)c1 | -67.4* | ? | 2.7% | -6.8% | ? | nt
COc1ccc(CNCc2cc(Cl)ccc2O)cc1 | -28.4 | ? | -3.4% | 1.9% | 13.1µM* | 9.28µM*
Cc1cc(C(=O)N/N=C2\CC(=O)CC(C)(C)C2)c(C)n1-c1ccc(F)cc1 | -64.3* | -19.7% | ? | 14.1% | ? | ?

Screens: PubChem BioAssay, National Center for Advancing Translational Sciences (NCATS)
